Bioassay records (PubChem)
Giardia killer – kills Giardia lamblia; Giardia lamblia trophozoite viability; activity change, % at 7.66 µM, hits read low; 0.15% of 340,000 active; in the data active = activity change below about -80%; inconclusive = between about -30% and that limit;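 also: parasites exposed to compound for two days anaerobically before the ATP read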
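Compounds were tested on trophozoites seeded at 100 cells/well and held 48 hrs at 37 deg C anaerobically. An ATP-based luminescent kit measured the remaining live cells.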
SW480 rereplic – induces DNA re-replication in SW480 colon adenocarcinoma cells; SW480 DNA re-replication, Hoechst DNA content imaging, 48 h; Potency, µM (highest dose often 46.1 µM), usual class: activators; 1.8% of 340,000 active; AID 624297; also: nearly all actives have a fitted effect of over 55% in size
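SW480 cells exposed to compounds for 48 hr at 37 C, 5% CO2, then Hoechst-stained 40 min. Nuclear DNA content imaged by fluorescence scanning (405 nm excitation, 500-530 nm emission); re-replication scored as increased high-intensity nuclei.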
uPA generation – blocks generation of uPA at the cell surface. 0.31% of 330,000 active. Potency, µM (highest dose often 38.3 µM), usual class: inhibitors. AID 540303. cell surface uPA generation assay, qHTS; active = well fitted inhibition curve with a large enough effect; inconclusive = small, poorly fitted or top-dose-only effect; inactive = no such curve, though single readings can be large or run the other way; tested in mouse RAW 264.7 cells; also: nearly all actives have a fitted effect of over 55% in size
MCF10A rerep – induces DNA re-replication in MCF 10a normal breast cells | MCF 10A DNA re-replication, Hoechst nuclear intensity, 48 h | Potency, µM (highest dose often 46.1 µM), actives largely listed as activators | 2.9% of 350,000 active; also: nearly all actives have a fitted effect of over 50% in size
Numbers stand for hits; – = inactive; ? = inconclusive; · = no result given; [ ] = dose if it differs, or a comment. Only some compounds are listed: those with a hit (about 4.3% of all), similar ones and a draw of the others. Unless noted, calls follow the shape of the dose curve; as a rule, active = well fitted activation curve with a large enough effect; inconclusive = small, poorly fitted or top-dose-only effect; inactive = no such curve, though single readings can be large or run the other way.

SMILES	Giardia killer	SW480 rereplic	uPA generation	MCF10A rerep
CC(C)Cc1ccc(CN2CCCC(NC(=O)c3nn(C)c(=O)c4ccccc34)C2)cc1 (stereo unspecified)	–	?	–	20.6µM
CC(C)CC(=O)Nc1nc2ccc(S(=O)(=O)N3CCOCC3)cc2s1	–	18.4µM	–	?
Cn1cccc1C(=O)NCC(c1ccco1)N1CCCCC1 (stereo unspecified)	–	?	–	–
Cc1ccc(O)c(NC2=C(Cl)C(=O)N(Cc3ccccc3)C2=O)c1	–	–	–	–
Cc1ccc(C(c2nnnn2Cc2ccccc2)N2CCN(Cc3ccncc3)CC2)cc1 (stereo unspecified)	–	·	·	·
Fc1ccc(CN2CCN(C(c3ccccc3)c3ccccc3)CC2)cc1	–	–	–	–
O=c1[nH]cnc2c1ncn2[C@H]1C[C@H](O)[C@@H](CO)O1	–	·	·	·
O=S(=O)(c1ccc2c(c1)CCCC2)N1CCN(c2nc(-c3cccs3)nc3ccccc23)CC1	–	·	·	·
CN(C(=O)COc1ccccc1C(=O)NCCOc1ccccc1)c1ccccc1	–	–	–	18µM
Cc1nc(N2CCN(c3ccccn3)CC2)c2c(C)c(C(=O)N3CCN(c4ccccc4F)CC3)sc2n1	–	–	–	7.3µM
CN1CCN(c2sc(S(C)(=O)=O)nc2S(=O)(=O)c2ccc(Cl)cc2)CC1	–	–	–	–
CC(C)(C)c1ccc(C(=O)NCCCN2CCN(CCCNC(=O)c3ccc(C(C)(C)C)cc3)CC2)cc1	–	?	–	16.4µM
COc1cccc(/C=N/Nc2c(Cl)cncc2Cl)c1O	–	–	–	?
CCCCCCCn1c(NC(=O)CC)nc2ccccc21	–	–	–	6.51µM
COc1cccc(-c2cc(C(=O)Nc3cc(OC)c(OC)c(OC)c3)no2)c1	–	?	·	3.7µM
CCOc1ccc(/C=C/C(O)=C2/C(=O)NC3(C)CC2c2ccccc2O3)cc1OC (stereo unspecified)	–	9.2µM	–	8.2µM
Cc1nn(-c2ccccc2)c(C)c1/C=N/NC(=O)c1cc(-c2ccc(Cl)s2)[nH]n1	–	5.2µM	·	3.7µM
O=C(NC(=S)Nc1cccc(O)c1)c1ccco1	–	–	–	–
Cc1cc(C)c(S(=O)(=O)Nc2ccccc2C(=O)N2CCOCC2)c(C)c1	–	–	–	–
Oc1c(Cl)cc(Cl)cc1CNc1ccc(Br)cn1	–	–	–	11µM
O=C(O)Cc1ccc(S(=O)(=O)N2CCCC2)s1	–	–	–	–
O=C(c1nn2c(C(F)(F)F)cc(-c3ccco3)nc2c1Br)N1CCCc2ccccc21	–	?	–	9.2µM
O=C(Nc1cccnc1)c1cc(-c2ccccc2)on1	–	–	–	–
O=[N+]([O-])c1ccc(/C=N/Nc2nc(N3CCCC3)nc(N3CCCC3)n2)o1	-95	–	–	–
COc1ccc(-n2cc(C#N)c(=O)n(Cc3ccc(F)cc3)c2=O)cc1	–	13µM	–	?
SMILES	Giardia killer	SW480 rereplic	uPA generation	MCF10A rerep
COc1ccc(OC)c(Nc2cc(C)nc3ccc(C)cc23)c1	–	18µM	–	?
CC(C)[C@H](NC(=O)OCc1ccccc1)C(=O)OCC(=O)N1CCCCC1	–	–	–	–
Cc1cc(NCC2CCCCC2)nc2ccccc12	–	–	–	26µM
CC(C)(C)C(=O)Nc1ccc(-c2cn3ccsc3n2)cc1	-97	–[9.22 µM]	–	–
NC1=NN=C(N2N=C(c3ccccc3)CC2(O)C(F)(F)F)n2ncnc2C1 (stereo unspecified)	–	–	–	–
COc1ccc(C(=O)N/N=C/c2ccc(SC)cc2)cc1	–	5.2µM	–	–
COc1ccc2c(c1)OC[C@H]1[C@H]2N2C(=O)c3cc(Cl)ccc3NC(=O)[C@@]2(C)[C@H]1c1ccccc1	–	?	–	–
CC1CCC(C(C)C)C(OC(=O)COC(=O)c2ccc(=O)[nH]c2)C1 (stereo unspecified)	–	–	–	?
Cn1c(=O)c2c(nc(OC3CCCC3)n2C)n(C)c1=O	–	–	–	–
CCn1cc(C(=O)NCc2ccco2)c(=O)c2cc(F)c(N3CCN(C(=O)c4ccco4)CC3)cc21	–	–	–	13µM
COc1cccc(CNc2ncc(C(=O)Nc3cc(OC)c(OC)c(OC)c3)c(C)n2)c1	–	?	5.6µM	?
COC(=O)c1cn(C(=O)c2ccc(C)cc2C)c2ccccc12	–	8.2µM	–	4.61µM
CC(C)Oc1ccc(C(=O)Nc2ccc(C(F)(F)F)n(C)c2=O)cc1	–	–	–	–
O=C(c1ccc(CS(=O)c2ccccc2Cl)o1)N1CCOCC1 (stereo unspecified)	–	–	–	–
O=C(NC1CCCCC1)c1sc(N2CCOCC2)nc1-c1ccccc1	–	–	–	5.8µM
CN1CCC(CC(C(=O)N2CCCC2)(c2ccccc2)c2ccccc2)C1 (stereo unspecified)	–	–	–	–
Cc1cn(CC(=O)N(C)Cc2ccco2)c(=O)[nH]c1=O	–	–	–	–
CSc1ccc(COC(=O)c2cc([N+](=O)[O-])ccc2N2CCOCC2)cc1	–	0.058µM	–	?
COc1ccc(C(=O)CCN2CCN(c3ccccc3OC)CC2)cc1	–	?	–	2.6µM
CC(C)C[C@H](NC(=O)N1CCn2c1nc1ccccc12)C(=O)NCc1ccc2c(c1)OCO2	–	–	–	–
CCOc1ccc(CNCc2c(C(=O)O)n(Cc3ccccc3C)c3cc(OC)ccc23)cc1OC	–	·	·	·
Cc1cc(N2CCCC2)ccc1/C=C1/C(=O)N(C)C(=S)N1C	–	14.6µM	–	–
CC(NC(=O)/C(C#N)=C/c1ccco1)c1ccccc1 (stereo unspecified)	–	–	–	–
Cc1ccc(C)c(N2CCN(C(=O)c3ccc(CS(=O)Cc4ccc(Cl)cc4)o3)CC2)c1 (stereo unspecified)	–	16µM	–	?
O=C(CC1C[C@H](C(=O)N2CCOCC2)[C@@]2(CCC3CCCC3)c3[nH]c4ccccc4c3CCN2C1=O)NCc1ccco1 (stereo partly specified)	–	–	–	–
SMILES	Giardia killer	SW480 rereplic	uPA generation	MCF10A rerep
O=C(O)CCCCCCCCc1cn(Cc2ccc(C(=O)c3ccccc3)cc2)nn1	–	5.8µM	?	?
COc1cc(/C=C2\N=C(c3ccccc3)NNC2=O)cc(OC)c1OC	–	5.8µM	–	1.8µM
Cc1ccc(SCc2nn(C)c(Cl)c2C=O)cc1	–	–	–	–
CC(C)n1cc(NC(=O)c2cc(-c3ccccc3)on2)cn1	–	5.2µM	–	3.7µM
O=C(Cn1cnc2c(NCc3ccccc3)ncnc21)NCCc1cc2ccccc2[nH]1	–	?	–	?
Cn1nnnc1Sc1ncnc2scc(Br)c12	–	4.6µM	2.8µM	3.7µM
COc1ccc(-c2cc(CCC(=O)N3CCN(c4cc(C)ccc4C)CC3)on2)cc1	–	–	–	?
